Results on 64 compounds are retold here after PubChem BioAssay AID686979 (National Center for Advancing Translational Sciences (NCATS), 2013).

Each structure is given as a SMILES string. Hit rate of the full screen: of about 420,000 compounds, about 50,000 (12%) were called active. About 26% were inconclusive and are not listed. Calls follow the shape of the dose curve; as a rule, active = well fitted inhibition curve with a large enough effect; inconclusive = small, poorly fitted or top-dose-only effect; inactive = flat fitted curve, though single readings scatter. The entries come from a sample that favours actives as a whole. Where a call stands in place of a potency, no number is given.
Potency is read from the fitted curve at half-maximal effect.

This assay in a line: qHTS for Inhibitors of human tyrosyl-DNA phosphodiesterase 1 (TDP1): qHTS in cells in presence of CPT. Also: nearly all actives have a fitted effect of over 55% in size. To be noted: chicken DT40 Tdp1-/-;hTDP1 cells + 20 nM CPT, ATP luminescence, 48 h; series mostly up to 46.2 µM. From the text: Human tyrosyl-DNA phosphodiesterase 1 (TDP1) is a novel repair gene, and we propose to use it as a new target for anticancer drug development. TDP1 is not an essential protein, but under treatment with topoisomerase I poison (camptothecin: CPT), TDP1 works as a critical factor for cell survival. To directly identify novel TDP1 inhibitors active in a cellular environment, we have knocked-out the Tdp1 gene in chicken DT40 cells (Tdp1-/-) and generated a complemented counterpart cells that contains a stable transfection of the human TDP1 gene (Tdp1-/-;hTDP1 cells). For the primary screen, Tdp1-/-;hTDP1 cells will be exposed to small molecules in the presence or absence of CPT, and their growth kinetics will be evaluated after 48 hours by measuring ATP activity. […] The hit compounds will then be evaluated in the presence or absence of CPT using Tdp1-/- cells. […] In tertiary assays, biochemical gel-based assays will be used to assess whether the hit compounds specifically target TDP1. To this end, we have screened this cell line against the MLSMR in two primary screens. In one screen we add CPT and in the other we screen in the absence of CPT; this AID represents the screen where CPT was present. NIH Chemical Genomics Center [NCGC] NIH Molecular Libraries Probe Centers Network [MLPCN] MLPCN Grant: MH095538 Assay Submitter (PI): Yves Pommier, NCI
DT40-hTDP1 cells with 20 nM Camptothecin (add 20 microL of 1 mM CPT stock in 1 L of cell culture medium) were dispensed at 400 cells/5microL/well in tissue culture treated 1536-well white wall/solid bottom assay plates (Greiner Bio-One North America, NC, U.S.A.) using a Multidrop Combi 8 channel dispenser (Thermo Fisher, Waltham, MA, USA). 23 nL compounds and controls were transferred using the pin tool (Kalypsys, San Diego, CA, USA) to the assay plates. The assay plates were then incubated at 37 masculineC for a minimum 48 hr. Three microL of Cell Titer Glo solution was added to the plates and incubated at RT in dark for 30 min. Luminescence was read using ViewLux (Perkin Elmer) with 1 sec exposure slow speed, high gain and 2x binning.
As to `CC1C(=O)Nc2ccccc2N1C(=O)c1c(F)cccc1F` (centres undefined), the Potency result is “inactive”. The value for `CCCCn1c(SCc2ncc(-c3ccccc3)o2)nc2cc(S(N)(=O)=O)ccc21` was 11.6 µM (active); that for `CCOC(=O)c1c(NC(=O)/C(C#N)=C/c2ccccc2)sc2c1CCC2` was “inactive”; that for `O=C1CCC(=O)N(c2ccccc2)N1` was “inactive”.

On to `O=C(Cc1ccc(-n2c(=O)c3sccc3n(Cc3ccc(F)cc3)c2=O)cc1)NCc1ccco1`, for which the Potency was 16.4 µM (active). The same measure for `COc1ccc(-c2cc(=O)oc3cc(OCC(=O)N(C)C4CCS(=O)(=O)C4)ccc23)cc1` (centres undefined): “inactive”; for `CCOc1cc(C=NNC(=O)CCCC(=O)NN=Cc2ccc(O)c(OCC)c2)ccc1O`: “inactive”; for `OC[C@@H]1CN(Cc2ccc(Cl)cc2)C[C@H](n2cnc3c(NCc4ccncc4)ncnc32)O1`: “inactive”.

In the case of `COC(=O)CSc1nnc(-c2cccnc2)o1`, the Potency result was “inactive”. Consider `Cc1ccc(C(=O)NNC(=O)OC(C)(C)C)c(Cl)c1`, for which the Potency result was “inactive”.

Take `Cc1cc(C)c2oc(C(=O)Nc3ccc(S(=O)(=O)N4CCCCCC4)cc3)cc(=O)c2c1`: the Potency entry is “inactive”. The same measure for `COc1cccc(NC(=O)CCNS(=O)(=O)c2ccc3c(c2)oc(=O)n3C)c1`: “inactive”. As to `CC(NC(=O)CNC(=O)Cc1cccc2ccccc12)c1ccc(S(N)(=O)=O)cc1` (centres undefined), the Potency result was “inactive”. The value for `COc1ccc(CNC(=O)C2=Cc3cccc(OC)c3OC2)cc1OC` was “inactive”; that for `Cc1nc2ccccc2n1CC(=O)N/N=C/c1cccnc1` was “inactive”. The same measure for `O=S1(=O)CCC(NC(=S)SCc2ccccc2Br)C1` (centres undefined): 8.2 µM (active). The value for `COCCNC(=O)c1ccc2c(c1)ncn2-c1ccc(C)c(Cl)c1` was “inactive”. For `Cc1ccc(NC(=O)c2ccn(C(=O)Nc3ccccc3)n2)c(C)c1`, the Potency entry is “inactive”. The same measure for `COc1ccccc1/C=C/C(=O)NC1CC2CCC1C2` (centres undefined): “inactive”; for `CC(C)C(=O)Nc1ccc2c(c1)oc1ccccc12`: “inactive”; for `O=C(Nc1ccc(Cl)cn1)c1ccccc1-c1ccccc1`: “inactive”. On to `CCN(CC)c1ccc(/C=N/NC(=O)CNC(=O)c2cccnc2)cc1`, for which the Potency entry was “inactive”. As to `Cc1ccc(CSc2nnc(-c3cnccn3)n2C)cc1`, the Potency entry was “inactive”.

As for `CCOc1ccc(N(Cc2ccccc2)C(=O)c2nc(SCC)ncc2Cl)cc1`, the Potency was 29.1 µM (active). The same measure for `O=[N+]([O-])c1ccc2[nH]c3c(c2c1)CCCC3O` (centres undefined): “inactive”; for `Cc1ccc(NC(=O)Cn2cccc2C2=NC(c3ccccc3)CO2)c(C)c1` (centres undefined): “inactive”. The value for `Cc1ccc(NC(=O)CCCNC(=O)c2ccc(Cl)cc2)cc1S(=O)(=O)N1CCOCC1` was “inactive”. The same measure for `O=S1(=O)CC(N2CCN(Cc3ccccc3F)CC2)CN1Cc1cn(Cc2ccccc2)nn1` (centres undefined): “inactive”; for `COc1ccccc1-c1nc(NCc2cccs2)c2ccccc2n1`: 16.4 µM (active); for `CCOC(=O)C1CCN(C(c2ccc(F)cc2)c2sc3nc(-c4ccco4)nn3c2O)CC1` (centres undefined): “inactive”.

In the case of `Cc1nnnn1/C(=C\c1ccccc1)C(=O)OCC(=O)N1CC2(C)CC1CC(C)(C)C2` (centres undefined), the Potency is 13 µM (active). The value for `COc1ccc(C2/C(=C(/O)c3ccccc3)C(=O)C(=O)N2C)c(OC)c1` (centres undefined) was “inactive”. As for `CCOc1cc(CNCCN(C)C)c(Cl)cc1OCC(=O)NCCc1ccccc1`, the Potency entry is “inactive”.

For the compound `O=[N+]([O-])c1ccccc1OCCCCN1CCCCC1`, the Potency entry is “inactive”. In the case of `COc1ccc2c(c1)CCc1cnc(-n3ncc(C(=O)NCCN4CCOCC4)c3C)nc1-2`, the Potency result is “inactive”. The same measure for `CC(=O)Nc1ccc(S(=O)(=O)N2CCC(C(=O)N[C@@H](Cc3ccccc3)C(=O)O)CC2)cc1`: “inactive”.

`Cc1c(Cl)cccc1NC(=O)C1CCCN(C(=O)c2cnn(-c3ccccc3)c2-n2cccc2)C1` (centres undefined): the Potency was 23.1 µM (active).

Turning to `O=C(NCc1ccccc1)C1c2ccccc2OCC(=O)N1C1CC1` (centres undefined), the Potency result is “inactive”. The same measure for `Cc1cc(=O)c2ccc(NC(=O)c3ccccc3)cc2[nH]1`: “inactive”. On to `CCNS(=O)(=O)c1ccc(NC(=O)CSc2nc(-c3ccco3)cc(C(F)(F)F)n2)cc1`, for which the Potency was 7.31 µM (active).

Regarding `CCCOc1ccc(C2NC(=O)NC(c3ccccc3)=C2C(C)=O)cc1OCC` (centres undefined), the Potency is 23.1 µM (active). Consider `O=C(NCCc1cccc(F)c1)C1CCCN(c2nc3ccccc3s2)C1` (centres undefined), for which the Potency is 18.4 µM (active). The value for `CSc1ncnc2sc(C)c(C)c12` was “inactive”. The value for `COc1ccc(CCNC(=O)COC(=O)c2cnc(Cl)c(Cl)c2)cc1` was “inactive”; that for `O=C(Nc1cccc(F)c1)N1CC2(CCN(C(=O)c3cnccn3)CC2)C1` was “inactive”. The value for `Cc1cc(OCC(=O)Nc2c(C)n(C)n(-c3ccccc3)c2=O)ccc1[N+](=O)[O-]` was “inactive”; that for `CC(=O)Oc1ccc(N(C(C)=O)S(=O)(=O)c2ccc3ccccc3c2)cc1Br` was “inactive”. Regarding `C=CCn1c(SCC(N)=O)nnc1-c1cc2c(s1)CCC(CC)C2` (centres undefined), the Potency entry is “inactive”. The same measure for `O=C(O)C1=NN(c2c(F)c(F)cc(F)c2F)C(=O)CC1`: “inactive”; for `COc1ccc(C#Cc2c(-c3ccc(OC)cc3)oc3ccc(-c4ccc5c(c4)OCO5)cc23)cc1`: “inactive”. With `CCC1CCCCN1CCCNC(=O)C1CCC(Cn2c(=O)[nH]c3ccccc3c2=O)CC1` (centres undefined), the Potency result is “inactive”. As to `CN(C)S(=O)(=O)c1ccc(NC(=O)COC(=O)c2n[nH]c3ccccc23)cc1`, the Potency was 14.6 µM (active). The same measure for `O=C(Nc1ccc2c(c1)nc1n2CCCCC1)c1cc(S(=O)(=O)N2CCOCC2)ccc1Cl`: 11.6 µM (active); for `COCCOC(=O)C1=C(C)NC(=O)NC1c1cc2c(cc1Br)OCO2` (centres undefined): “inactive”. The same measure for `COc1ccc(CCNC(=S)NC(=O)/C=C/c2ccc(C)cc2)cc1OC`: “inactive”; for `CCCCC(c1nnnn1CS(=O)(=O)c1ccc(C)cc1)N1CCC(C(N)=O)CC1` (centres undefined): “inactive”. The same measure for `Nc1nc(SCC(=O)NNc2c(Cl)cc(Cl)cc2Cl)n[nH]1`: “inactive”; for `CC1CN(C2CCCCC2)c2nc3c(c(=O)n(C)c(=O)n3C)n2C1` (centres undefined): “inactive”.

Turning to `CC1CCN(CC(O)COc2ccc(C(=O)c3ccccc3)cc2)CC1` (centres undefined), the Potency result was “inactive”. In the case of `CCOc1ccccc1NC(=O)CCc1ccc(C)o1`, the Potency result is “inactive”. With `CC(=O)Nc1ccc(S(=O)(=O)NC2(C(F)(F)F)C(=O)NC(C)=C2C#N)cc1` (centres undefined), the Potency result was “inactive”.

With `COc1ccc(NC(=O)CC2C(=O)OCC3CCCCN32)cc1Cl` (centres undefined), the Potency entry is “inactive”. The value for `Brc1cccc(-c2nnn3c2nc(NC2CCCCC2)c2ccccc23)c1` was “inactive”. Turning to `O=C(Cn1c2[n+](c3ccc(C(F)(F)F)cc31)CCCCC2)Nc1c(F)cccc1F`, the Potency entry is “inactive”.
